# Records with an inconclusive call do not appear. The source made the active and inactive calls. The call rests on the fitted dose curve; in most records, active means well fitted inhibition curve with a large enough effect; inconclusive means small, poorly fitted or top-dose-only effect; inactive means no such curve, though single readings can be large or run the other way.
# Assay: Tertiary RLuc qRT-PCR qHTS assay for Zika virus inhibitors (AID 1347169); further: top concentration of the series differs between compounds; nearly all actives have a fitted effect of over 55% in size
# Details: infected Vero cells, reporter luminescence, 48-72 h; series mostly up to 45.9 µM; activity change, negative = inhibition: at the top concentration
# In short: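 Vero, 1,000 cells/well, o/n 37 C; cpd pinned in DMSO; ZIKV-RLuc Cambodian, MOI 1-2, 48-72 h 37 C; live-cell RLuc substrate, lum read at 1-1.5 h.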
# On the % scale 0 is the no-effect control and ±100 the full control effect.
row,Compound,"activity change, negative = inhibition"
1,O=C1C(I)=CC(=C(c2cc(I)c(O)c(I)c2)c2ccccc2C(=O)O)C=C1I,34.1% [at 1.74 µM] (inactive)
2,CN(C)[C@@H]1C(=O)C(C(N)=O)=C(O)[C@@]2(O)C(=O)C3=C(O)c4c(O)cccc4[C@@](C)(O)[C@H]3[C@H](O)[C@@H]12,-12.8% (inactive)
3,O=C(O)c1cc(Oc2ccc(C(F)(F)F)cc2Cl)ccc1[N+](=O)[O-],35.5% [at 1.74 µM] (inactive)

# Reference: PubChem BioAssay (NCATS)
